Compound activity deposited in PubChem BioAssay by The Scripps Research Institute Molecular Screening Center.
DAX1 inh-1 = inhibits human nuclear receptor DAX1 | inhibition, % at 6.75 µM | P51843 | AID 504766 | hit rate 0.99% among 340,000 | HEK293 Gal4-DAX1 luciferase reporter, luminescence;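 active = inhibition above the mean over all tested compounds plus 3 SD, cut at about 4.2% in these data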;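 also: 0% = DAX1-transfected cells with DMSO and 100% = empty-vector control cells with DMSO; inhibition shows as a rise in luminescence from relieved DAX1 repression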
Target sequence (P51843 207-470 limits assumed): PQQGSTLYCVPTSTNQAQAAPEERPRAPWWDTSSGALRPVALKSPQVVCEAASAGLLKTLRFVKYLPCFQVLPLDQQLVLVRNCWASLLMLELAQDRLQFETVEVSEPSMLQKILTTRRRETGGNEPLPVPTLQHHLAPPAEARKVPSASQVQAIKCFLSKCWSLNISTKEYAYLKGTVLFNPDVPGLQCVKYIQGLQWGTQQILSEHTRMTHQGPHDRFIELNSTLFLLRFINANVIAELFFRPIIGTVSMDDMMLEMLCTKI
hcDAF-12 act = activates DAF-12 receptor from parasite H. contortus | HEK293 hcDAF-12 lit1-tk-luc reporter, luminescence; 0% DMSO, 100% Δ7-dafachronic acid | hit rate 1.4% among 370,000 | activation, % at 6.8 µM;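 active = activation above the mean of all tested compounds plus 3 SD, cut at about 5.5% in these data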;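 also: 100% = response to 3 µM Δ7-dafachronic acid high control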
GAA850 FXN act = activators of GAA850 frataxin (FXN) promoter. HEK293 lucGAA850 FXN promoter luciferase reporter, 24 h; percent of 10 µM SAHA response. activation, % at 6 µM. hit rate 0.56% among 360,000. AID 540364;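 active = activation above the average of all compounds screened plus 3 SD, cutoff fixed separately per campaign, cut at about 7.5% in these data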;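 also: 0% = DMSO wells and 100% = 10 µM SAHA wells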
hgDAF12 agonist = agonists of H. glycines DAF-12 nuclear receptor; HEK293 GAL4-hgDAF12 UAS-luciferase reporter, agonist luminescence; normalized to butyrate control; hit rate 1.8% among 370,000; activation, % at 6.8 µM; AID 687014;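 active = activation above a cutoff set at the mean of all screened compounds plus 3 SD, cut at about 10% in these data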;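 also: 0% = DMSO wells and 100% = sodium butyrate wells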
DAX1 inh-2 = DAX1 (NR0B1) inhibition, primary screen; hit rate 1.1% among 370,000; AID 652010; inhibition, % at 6.8 µM; HEK293T StAR-luciferase reporter, SF-1/DAX-1 repression relief;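 active = inhibition above the mean over all tested compounds plus 3 SD, cut at about 3.6% in these data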;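 also: 0% = DAX-1 cells with DMSO and 100% = cells lacking DAX-1 with DMSO; higher inhibition means more luminescence from relief of DAX-1 repression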
ssDAF-12 act = activates DAF-12 receptor from parasite S. stercoralis. activation, % at 6.8 µM. hit rate 1% among 370,000. HEK293 ssDAF-12/GRIP1 lit1-tk-luc reporter, luminescence; % of 3 µM dafachronic acid response. AID 652126;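 active = activation above the mean over all tested compounds plus 3 SD, cut at about 0.9% in these data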;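 also: 0% = DMSO-only wells and 100% = 3 µM delta7-dafachronic acid wells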
Starred values were filed as active, the others as inactive; nt = not tested or not shown. Rows were chosen to be rich in hits. Some 4.5% of all compounds tested hit in one or more screens of this group.

SMILES	DAX1 inh-1	hcDAF-12 act	GAA850 FXN act	hgDAF12 agonist	DAX1 inh-2	ssDAF-12 act
N#Cc1cc2cc3c(cc2nc1SCC(=O)N1CCOCC1)OCO3	6.6*	4	4	7	1	-1
CC(C)c1ccc(C(=O)NN2C(=O)C3CCCCC3C2=O)cc1 (stereo not drawn)	2	5	5	11*	3.8*	-1
CCNC(=O)N(C)[C@H]1C[C@H]2c3[nH]c4cccc(-c5ccc6c(c5)OCO6)c4c3CCN2C[C@H]1[C@H](C)O	nt	-2	nt	-6	-1	-1
CCOC(=O)CSc1nc2cc(C)cc(C)c2cc1C#N	0	-1	2	-1	0	-1
COC(=O)C1CN(CCc2ccccc2)CCS(=O)(=O)N1Cc1ccc(C(F)(F)F)cc1 (stereo not drawn)	nt	1	nt	0	-2	-2
COC(=O)c1cc2c(c3c4cc(F)ccc4n(S(=O)(=O)c4ccc(C)cc4)c13)C(=O)N(Cc1ccc(N(C)C)cc1)C2	nt	0	nt	1	-1	0
COc1ccc(N2C(=O)c3n[nH]c(C)c3C2c2ccccc2)cc1 (stereo not drawn)	nt	-1	nt	2	1	0
Cc1nc2ccccc2n1C(=O)c1ccc(Cl)cc1[N+](=O)[O-]	0	5.8*	1	-1	0	-1
CCN1C(=S)SC(=O)C1=C1C=C(C)N(CCO)C(C)=C1	4	2	8	12*	3.8*	0
CC(C)C[C@H](NC(=O)c1cccs1)C(=O)N1CCC[C@H]1C(=O)NCc1ccccc1	nt	-2	nt	-2	-2	-1
COc1ccc(-c2noc(-c3csc([C@@H]4O[C@H](CO)[C@H](O)[C@H](O)[C@H]4O)n3)n2)cc1OC	nt	0	2	5	1	-1
O=C(O)c1ccc(/C=N/Nc2nc3ccccc3[nH]2)cc1	8.9*	-1	0	2	0	0
COc1ccc(OCc2cc(C(=O)NC(C)c3csc(C)n3)no2)c(Cl)c1 (stereo not drawn)	0	1	3	9	1	0
O=C(O)c1ccc2c3c(cccc13)C(=O)N(c1cccc3ccccc13)C2=O	4.5*	3	1	1	0	-1
C=CC(=O)NC(C)(C)Cc1ccccc1	1	-2	1	-2	0	-1
Cc1ccc(C)c(NC(=O)C(OC(=O)c2cnc(C)cn2)c2ccccc2)c1 (stereo not drawn)	-1	1	-1	1	2	0
O=C(N1CCOCC1)N1CCN(S(=O)(=O)c2ccc(Cl)cc2)C1	1	2	-1	-2	0	1.0*
Oc1ccc(Cl)cc1-c1cc(-c2ccccc2Cl)[nH]n1	5.6*	6.1*	2	10	1	0
Cc1ccccc1NC(=O)N(C)[C@H]1C[C@H]2c3[nH]c4c(-c5ccc6c(c5)OCO6)cccc4c3CCN2C[C@H]1[C@H](C)O	nt	0	nt	6	0	-1
O=C(CCSc1ccccc1Cl)Nc1cccc([N+](=O)[O-])c1	0	5	5	11*	1	-1
CCOc1ncccc1C(=O)NCc1ccccc1F	0	-1	4	0	0	-2
O=C(OCCCN1CCC2(CCCCC2)C1=O)c1ccccc1	nt	-1	nt	-1	1	-1
O=C(Nc1ccc(Br)cc1)OC1CC2CC1[C@H]1CCCCN1C2 (stereo partly drawn)	nt	0	nt	-2	0	0
Cc1noc(C)c1C(=O)N1CCC(n2nnc3ncccc32)CC1	nt	-1	nt	2	0	-1
S=c1[nH]cnc2sc(Nc3ccccc3)nc12	1	5.8*	6	5	0	0
CCOc1ccccc1C(=O)Nc1ccccc1O	-1	1	0	0	-1	-1
Cc1ccc(-n2c(CSc3nc(C)cc(C)n3)nnc2SCC(=O)NCc2ccco2)cc1	0	5.6*	0	4	1	0.9*
O=C(NCCc1ccccc1)OCc1cn(-c2cccc(Cl)c2)nn1	nt	-3	nt	3	0	0
CCOCCCNC(=O)Cn1cc2c(n1)CCCC2	5.4*	0	0	-3	1	-1
